Drawing on ChEMBL document CHEMBL4513141, “CO-ADD screening of NIH (USA) - Clinical Collection” (2021), this text covers Inhibition for 27 compounds.

One test deals with Klebsiella pneumoniae. The note with it: Concentration 20 uM; ASSAY_TEST Inhibition of Bacterial Growth; detection method Absorption (OD600); MEDIA CAMHB; plate type 384well; NBS; CORNING #3640; time 18 hr.
In a further test the test system is Candida albicans. The note with it: 20 µM.
The next test relates to Cryptococcus neoformans. The note with it: Concentration 20 uM; ASSAY_TEST Inhibition of Fungal Growth; detection method Resazurin; Absorption (OD600-OD570); plate type 384well; NBS; CORNING #3640. On the technique in general: Resazurin is reduced to fluorescent resorufin, in cell work by metabolically active cells.

Results with a measured potency or affinity are listed apart.

As for `O=C(O)c1cc(/N=N/c2ccc(S(=O)(=O)Nc3ccccn3)cc2)ccc1O` [SULFASALAZINE], the Inhibition was determined as 2.94% in the test on Klebsiella pneumoniae, 8.72% in the test on Candida albicans and 5.13% in the test with Cryptococcus neoformans.
For `CC(C)c1ccc2oc3nc(N)c(C(=O)O)cc3c(=O)c2c1` [AMLEXANOX], in that order: 7.43%, 8.26% and -1.01%.
Taken in the same sequence, the figures for `COc1ccccc1OCC(O)COC(N)=O` (stereo unspecified) [METHOCARBAMOL] were 10.57%, 3.99% and -8.85%.
Taken in the same sequence, the figures for `COc1cc(OC)c(C(=O)CCCN2CCCC2)c(OC)c1.Cl` were 10.87%, 3.75% and -6.77%.
For `C=C1/C(=C\C=C2/CCC[C@]3(C)[C@@H]([C@H](C)CCCC(C)(C)O)CC[C@@H]23)C[C@@H](O)C[C@@H]1O` [CALCITRIOL], the Inhibition in the test on Klebsiella pneumoniae was 21.35%; in the test with Candida albicans it was 2.06%; with Cryptococcus neoformans, -8.66%.
For `CC[C@H]1OC(=O)[C@H](C)C(=O)[C@H](C)[C@@H](O[C@@H]2O[C@H](C)C[C@H](N(C)C)[C@H]2O)[C@](C)(OC)C[C@@H](C)C(=O)[C@H](C)[C@@H]2N(CCCCn3cnc(-c4cccnc4)c3)C(=O)O[C@@]21C`, in that order: 3.48%, 0.39% and -1.28%.
Regarding `C=C1/C(=C\C=C2/CCC[C@]3(C)[C@@H]([C@H](C)/C=C/[C@@H](O)C4CC4)CC[C@@H]23)C[C@@H](O)C[C@@H]1O` [CALCIPOTRIENE], the Inhibition with Klebsiella pneumoniae was 16.21%; in the test with Candida albicans, 0.06%; with Cryptococcus neoformans, 0.21%.
`Br.Br.O=C1CC2(CCCC2)CC(=O)N1CCNCC1COc2ccccc2O1` (stereo unspecified): the Inhibition in the test on Klebsiella pneumoniae is 12.27%; with Candida albicans, 3.99%; with Cryptococcus neoformans it was -1.27%.
Taken in the same sequence, the figures for `CC(Cc1ccc(O)c(O)c1)(NN)C(=O)O.O` (stereo unspecified) were 11.66%, 2.35% and -6.03%.
For `CCCc1nc2c(C)cc(-c3nc4ccccc4n3C)cc2n1Cc1ccc(-c2ccccc2C(=O)O)cc1`, in that order: 15%, 1.9% and -31%.
For `O=c1[nH]c(=O)n(C2CCCO2)cc1F` (stereo unspecified) [TEGAFUR], the figures for the Inhibition in the test on Klebsiella pneumoniae, in the test with Candida albicans and in the test on Cryptococcus neoformans were 13.49%, 3.66% and -3.75%, respectively.
Taken in the same sequence, the figures for `Cc1cccc(Nc2ccncc2S(=O)(=O)NC(=O)NC(C)C)c1` [TORSEMIDE] were 8.97%, 2.49% and 0.39%.
As to `CC[C@H](C)C(=O)O[C@H]1C[C@H](O)C=C2C=C[C@H](C)[C@H](CC[C@@H](O)C[C@@H](O)CC(=O)[O-])[C@H]21.[Na+]` [PRAVASTATIN SODIUM], the figures for the Inhibition in the test with Klebsiella pneumoniae, in the test with Candida albicans and with Cryptococcus neoformans were 13.36%, 4.25% and -0.35%, respectively.
Taken in the same sequence, the figures for `CCOC(=O)OC(C)OC1=C(C(=O)Nc2ccccn2)N(C)S(=O)(=O)c2ccccc21` (stereo unspecified) [AMPIROXICAM] were 12.2%, 0.25% and -3.23%.
For `CC(=O)NCCCCCCNC(C)=O` [HEXAMETHYLENEBISACETAMIDE], in that order: 1.97%, 0.48% and -6.53%.
For `CC(C)OC(=O)CCC/C=C\C[C@@H]1[C@@H](CC[C@@H](O)CCc2ccccc2)[C@H](O)C[C@@H]1O` [LATANOPROST], in that order: 18.51%, 0.35% and -2.04%.
As for `O=C1c2c(O)cc(O)cc2O[C@H](c2ccc(O)c(O)c2)[C@H]1O` [(+)-TAXIFOLIN], the figures for the Inhibition in the test on Klebsiella pneumoniae, with Candida albicans and in the test with Cryptococcus neoformans were 12.56%, 3.72% and -3.68%, respectively.
Taken in the same sequence, the figures for `CC(C(=O)[O-])c1ccc(CC2CCCC2=O)cc1.[Na+]` (stereo unspecified) [LOXOPROFEN SODIUM] were 6.48%, 2.26% and -10.19%.
Taken in the same sequence, the figures for `CCN1CCCC1CNC(=O)c1cc(S(=O)(=O)CC)c(N)cc1OC` (stereo unspecified) [AMISULPRIDE] were 4.49%, 1.45% and -4%.
For `CC(C)NCC(O)COc1ccc(COCCOC(C)C)cc1.CC(C)NCC(O)COc1ccc(COCCOC(C)C)cc1.O=C(O)/C=C/C(=O)O` (stereo unspecified) [BISOPROLOL FUMARATE], in that order: 12.19%, 0.23% and -4.67%.
Consider `CCCCNC(=O)NS(=O)(=O)c1ccc(C)cc1` [TOLBUTAMIDE], for which the Inhibition in the test with Klebsiella pneumoniae came out at 16.6%; in the test on Candida albicans, 1.06%; in the test with Cryptococcus neoformans, 0.26%.
Taken in the same sequence, the figures for `CC(CN1c2ccccc2Sc2ccccc21)N(C)C.Cl` (stereo unspecified) [PROMETHAZINE HYDROCHLORIDE] were 0.77%, 3.31% and -6.2%.
Turning to `CC(C)(C)NCC(O)COc1cccc2c1CC(O)C(O)C2` (stereo unspecified) [NADOLOL], the Inhibition in the test with Klebsiella pneumoniae was 10.61%; in the test on Candida albicans, 1.18%; in the test with Cryptococcus neoformans, -8.66%.
For `C[C@@H](O)[C@H]1C(=O)N2C(C(=O)O)=C(S[C@@H]3CN[C@H](C(=O)N(C)C)C3)[C@H](C)[C@H]12` [MEROPENEM], in that order: 0.03%, 3.42% and 2.76%.
For `CC(=O)CCCCn1c(=O)c2c(ncn2C)n(C)c1=O` [PENTOXIFYLLINE], in that order: 12.41%, 2.65% and -7.44%.
`C[C@@H]1C[C@H]2[C@@H]3CCC4=CC(=O)C=C[C@]4(C)[C@@]3(F)[C@@H](O)C[C@]2(C)[C@H]1C(=O)CO` [DESOXIMETASONE]: the Inhibition in the test on Klebsiella pneumoniae is 9.74%; with Candida albicans it was 2.64%; in the test with Cryptococcus neoformans, 2.06%.
Taken in the same sequence, the figures for `COC(=O)C1=C(C)NC(C)=C(C(=O)OCCN(C)Cc2ccccc2)C1c1cccc([N+](=O)[O-])c1.Cl` (stereo unspecified) [NICARDIPINE HYDROCHLORIDE] were -5.88%, 0.94% and -9.15%.

A word on the Inhibition: it is the relative decrease from the control value, in per cent.
